Data on 91 compounds can be found in PubChem BioAssay AID588352 (The Scripps Research Institute Molecular Screening Center, 2011).

The campaign covered roughly 360,000 compounds. About 620 (0.17%) were called active.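 Rule for the calls: active = inhibition above a per-campaign cutoff, the mean of all compounds plus 3 SD (cut at about 60% in these data); inactive = the rest.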 The full list was thinned out, with actives kept by preference.

Nuclear receptor coactivator 3 (Homo sapiens), sequence (Q9Y6Q9 whole entry, looked up, the tested form may be a part): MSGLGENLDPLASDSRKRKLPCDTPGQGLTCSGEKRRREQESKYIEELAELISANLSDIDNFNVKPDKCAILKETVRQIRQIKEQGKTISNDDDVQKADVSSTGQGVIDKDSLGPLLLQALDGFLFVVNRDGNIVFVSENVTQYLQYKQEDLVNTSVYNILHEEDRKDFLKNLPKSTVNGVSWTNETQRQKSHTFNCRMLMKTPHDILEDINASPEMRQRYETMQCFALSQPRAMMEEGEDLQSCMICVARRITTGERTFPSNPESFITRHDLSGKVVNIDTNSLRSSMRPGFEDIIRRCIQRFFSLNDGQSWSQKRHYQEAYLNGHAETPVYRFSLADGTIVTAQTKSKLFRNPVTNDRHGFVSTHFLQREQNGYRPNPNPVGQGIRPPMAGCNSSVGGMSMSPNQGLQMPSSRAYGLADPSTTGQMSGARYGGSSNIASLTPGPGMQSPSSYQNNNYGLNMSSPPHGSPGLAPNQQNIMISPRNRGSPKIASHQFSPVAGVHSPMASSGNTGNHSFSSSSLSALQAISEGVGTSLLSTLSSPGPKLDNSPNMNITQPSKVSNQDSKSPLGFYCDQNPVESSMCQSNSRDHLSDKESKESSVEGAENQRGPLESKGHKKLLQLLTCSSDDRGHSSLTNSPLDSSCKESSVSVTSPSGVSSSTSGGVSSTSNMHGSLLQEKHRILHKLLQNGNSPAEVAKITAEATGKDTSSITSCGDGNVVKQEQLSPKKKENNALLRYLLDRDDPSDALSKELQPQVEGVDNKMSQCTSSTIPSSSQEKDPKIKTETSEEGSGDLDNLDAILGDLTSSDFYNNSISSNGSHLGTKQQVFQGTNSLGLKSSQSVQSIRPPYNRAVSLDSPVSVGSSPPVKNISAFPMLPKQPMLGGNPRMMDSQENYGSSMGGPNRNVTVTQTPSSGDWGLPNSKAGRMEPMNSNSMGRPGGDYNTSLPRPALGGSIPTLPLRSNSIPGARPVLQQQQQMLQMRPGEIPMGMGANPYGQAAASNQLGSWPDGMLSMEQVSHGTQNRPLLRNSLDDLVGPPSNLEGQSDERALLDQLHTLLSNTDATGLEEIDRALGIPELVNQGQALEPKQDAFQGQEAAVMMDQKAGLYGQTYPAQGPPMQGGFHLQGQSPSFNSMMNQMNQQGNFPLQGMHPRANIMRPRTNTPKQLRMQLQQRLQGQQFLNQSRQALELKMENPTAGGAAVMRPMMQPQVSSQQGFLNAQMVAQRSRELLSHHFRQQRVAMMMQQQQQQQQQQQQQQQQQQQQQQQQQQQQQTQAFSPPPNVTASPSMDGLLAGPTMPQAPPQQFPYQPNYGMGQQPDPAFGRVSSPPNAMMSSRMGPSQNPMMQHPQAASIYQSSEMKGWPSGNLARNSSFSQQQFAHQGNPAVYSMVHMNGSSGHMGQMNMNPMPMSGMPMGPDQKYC

The assay addresses Nuclear receptor coactivator 3 (Homo sapiens) (UniProt Q9Y6Q9). Put plainly: NCOA3 GAL4-fusion reporter inhibition – cell-based, luminescence, primary screen (AID 588352).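 Note: 0% = DMSO-treated cells and 100% = gossypol-treated cells at 36 µM; higher means less SRC3-driven luciferase light from the GAL4 reporter.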 To be noted: HEK293 GAL4-SRC3 luciferase reporter, at 3.6 µM, stronger effect = higher value.
For `CCN(CC(=O)Nc1c(F)cccc1F)C(=O)CN1c2cccc3cccc(c23)S1(=O)=O`, the inhibition was -23.2% (inactive). Consider `COCc1ccc(C(=O)NC2CC(C)(C)Cc3c2cnn3-c2ccc(C)cc2)o1` (stereo unspecified), for which the inhibition is 16.3% (inactive). Turning to `CN(C)S(=O)(=O)c1ccc(Oc2ccc(S(=O)(=O)N(C)C)cc2)cc1`, the inhibition was 25.9% (inactive).

As for `Cc1c(CN2CCC(CO)(CCOc3ccccc3)CC2)[nH]c2ccc(Cl)cc12`, the inhibition was -36.5% (inactive).

In the case of `COC(=O)c1ccc(NC(=O)CSc2nc(N)c(NC(=O)c3ccc(Br)o3)c(=O)[nH]2)cc1`, the inhibition is 11.5% (inactive). In the case of `O=C(Cc1ccc(S(=O)(=O)N2CCOCC2)s1)Nc1ccc(Br)c(C(F)(F)F)c1` it was 4.75% (inactive); in that of `O=C(NC(Nc1nc2ccc([N+](=O)[O-])cc2s1)(C(F)(F)F)C(F)(F)F)c1ccccc1`, 76.7% (active); in that of `O=C(CN1C(=O)c2ccccc2S1(=O)=O)N1CCc2ccccc21`, 78.1% (active).

Take `Cc1ccc(C(=O)NNC(=O)OC(C)(C)C)c(Cl)c1`: the inhibition was -22.3% (inactive). Next, `CCn1ncc(CNC(=O)C2(C)CC2(Br)Br)c1C` (stereo unspecified): -0.54% (inactive); `CCN(Cc1ccccc1)C(=O)CN1C(=S)NC(C)(C)CC1C` (stereo unspecified): -5.54% (inactive). `Cc1ccc(NC(=O)NC(=O)CSc2nnc(-c3ccc(OC(F)F)cc3)n2N)c(C)c1`: the inhibition is -17.3% (inactive). In the case of `COc1ccc(NC2CCCN(C(=O)c3ccccc3-c3ncc[nH]3)C2)cc1` (stereo unspecified) it was -11.7% (inactive); in that of `O=C(OC12CC3CC(CC(C3)C1)C2)c1ccc(NCc2cc(O)ccc2O)cc1`, 74.5% (active). Next, `CC(C)c1cc(C(N)=O)c(NC(=O)c2cccc(COc3ccc(Br)cc3)c2)s1`: -149% (inactive); `COc1ccc(C(=O)N/N=C2\CCS(=O)(=O)c3ccc(F)cc32)cc1OC`: 5.88% (inactive). Next, `Cc1cc(S(=O)(=O)NC2CCCC2)ccc1-n1cnnn1`: 2.04% (inactive); `N#Cc1ccccc1S(=O)(=O)N1CCN(C(=O)c2cc(-c3ccccc3)nn2-c2ccccc2)CC1`: 4.59% (inactive); `COc1ccc(Cl)cc1NC(=O)C(C)N1CCc2ccccc21` (stereo unspecified): -3.25% (inactive). `O=S(=O)(/C=C/c1ccccc1)N1CCNCC1`: the inhibition is 18.6% (inactive). `CN(c1ccc2nc3ccccc3c(=O)n2n1)C1CCCCC1`: the inhibition is 73.1% (active). On to `O=C(Nc1cc(Br)ccc1F)c1nc[nH]c1C(=O)NCc1ccccc1`, for which the inhibition is 16.5% (inactive). As to `COc1cc(NC(=S)N2CCCC(C)C2)cc(OC)c1OC` (stereo unspecified), the inhibition is 8.3% (inactive). Next, `O=C(NCc1ccco1)C1CCCN1S(=O)(=O)c1ccccc1C(F)(F)F` (stereo unspecified): 8.79% (inactive); `Cc1nc(CNS(=O)(=O)c2ccc(Oc3ccccc3)cc2)cs1`: 13.4% (inactive); `CC1(C(=O)O)CCCN(C(=O)/C=C/c2ccccc2)C1` (stereo unspecified): -1.88% (inactive). For the compound `COc1ccc(N(C(=O)c2snc(C(N)=O)c2N)C(C(=O)NC2CCCC2)c2ccco2)cc1OC` (stereo unspecified), the inhibition is -3.31% (inactive). Next, `CCN(CC)S(=O)(=O)N1CCC(C(=O)NC(C)CCc2ccccc2)CC1` (stereo unspecified): 15.5% (inactive); `CN(CC(=O)Nc1c(Cl)cccc1Cl)C(=O)CC1OC(=O)c2ccccc21` (stereo unspecified): 12.4% (inactive); `CC1CCCCC1NC(=O)c1cc(=O)[nH]c2ccccc12` (stereo unspecified): 9.65% (inactive). In the case of `CC1(C(=O)NS(=O)(=O)c2ccc(C#N)cc2)CCN1C(=O)c1ccc(C2CCCCC2)cc1` (stereo unspecified) it was 8.43% (inactive). As to `COc1ccc(Nc2ncnc3ccc(Br)cc23)c(OC)c1`, the inhibition is 82% (active).

Turning to `COc1cc(NC(=S)NNC(=O)CC(C)C)c(OC)cc1Cl`, the inhibition is 17.8% (inactive).

`Cc1ccsc1C(=O)OCC(=O)c1cc(C)n(CC2CCCO2)c1C` (stereo unspecified): the inhibition is 80.6% (active). Next, `Cc1c(C(=O)c2cccc([N+](=O)[O-])c2)c2ccccn2c1CCC#N`: 26.8% (inactive).

`Cc1nn(CC(=O)NC2CCCCC2)c(=O)c2cccn12`: the inhibition was -10.9% (inactive). In the case of `COc1ccc(-c2nc(N)ncc2-c2ccc(Cl)cc2)c(O)c1` it was 1.54% (inactive); in that of `COc1cc(OC)cc(-c2c(-c3cccs3)c3cc(-c4ccc(OC)cc4F)ccc3n2C)c1`, -12.6% (inactive).

Take `CC/C(C)=N/Nc1nc2sc3c(c2c(=O)[nH]1)CC(C)(C)OC3`: the inhibition is -4.5% (inactive). Consider `CCCOc1ccc(Cc2c(O)nc(N)[nH]c2=O)cc1C`, for which the inhibition is 1.06% (inactive). Regarding `COc1cccc2c(C)c(C(=O)O)[nH]c12`, the inhibition was 4.08% (inactive). On to `O=C(CC(O)(C(F)(F)F)C(F)(F)F)Nc1ccc(Cl)c(Cl)c1`, for which the inhibition was 80% (active). `CCCCCN(C(=O)NC(=O)Nc1cccc(C)c1C)S(C)(=O)=O`: the inhibition was -2.15% (inactive). In the case of `Cc1cccc(-[n+]2c(-c3cccc(Br)c3)[nH]c3nc4ccccc4nc32)c1` it was 18.1% (inactive); in that of `O=C(NCC1(N2CCCCC2)CCCCC1)c1ccc(NS(=O)(=O)c2ccc(F)cc2)cc1`, -2.32% (inactive). Next, `CCCNC(=O)c1ccc(N2CCC3(CC2)CC(c2ccc(Cl)cc2)=NO3)c([N+](=O)[O-])c1`: 0.35% (inactive); `Cc1ccc(NC(=O)CCC(=O)N/N=C/c2ccco2)c(C)c1`: 16.4% (inactive); `CC(C)(CSc1nncn1/N=C/c1ccco1)NS(=O)(=O)c1ccc(Cl)cc1`: 0.37% (inactive). On to `COc1ccc2c(c1)c(=Cc1ccc(N(C)C)cc1)c1cc(-c3ccccc3)[n+](C)n12`, for which the inhibition is 72.6% (active). Next, `CCc1nc2ccc(C(=O)NC3CCN(Cc4ccccc4)CC3)cn2c1N(C)CCN1CCOCC1`: 14.3% (inactive); `CCOC(=O)c1csc(CCNC(=O)c2oc3c(Cl)cc(C)cc3c2C)n1`: -12.1% (inactive); `Cc1ccc(C)c(S(=O)(=O)N2CC(=O)Nc3ccccc32)c1`: 22.6% (inactive).

`Cc1cccc2cc(CN(C(=O)c3cccs3)c3ccccc3)c(=O)[nH]c12`: the inhibition is 15.8% (inactive). In the case of `CCc1ccc(Oc2nc([N+](=O)[O-])nn2C)cc1` it was 12.1% (inactive). Next, `COc1ccc(C(=O)Nc2ccccc2C(=O)N/N=C/c2ccc(O)c(OC)c2)cc1`: 69.8% (active). In the case of `C/C(=C\c1ccccc1)C1NC(=O)c2c(sc3c2CCCC3)N1` (stereo unspecified), the inhibition was 21.8% (inactive).

On to `CC(C)[C@@H](C(=O)OCC(=O)c1ccc2c(c1)NC(=O)CO2)N1C(=O)c2ccccc2C1=O`, for which the inhibition was -6.83% (inactive). Next, `O=C(Cn1nc([N+](=O)[O-])nc1Br)NC1CCCCC1`: 5.25% (inactive); `C=CCOC(=O)C1=C[C@@H](c2ccc3c(c2)OCO3)C[C@@H](OCCCCO)O1`: -13.9% (inactive). In the case of `O=S(=O)(Cc1nnnn1-c1ccc(Br)cc1)c1ccc(F)cc1` it was -7.02% (inactive).

As for `Cn1sc(=O)c2cc(S(=O)(=O)NC3CC3)ccc21`, the inhibition was 3.57% (inactive). For the compound `CCOc1cc(C2/C(=C(/O)c3ccc(S(=O)(=O)N4CCCCC4)cc3)C(=O)C(=O)N2CCOC)ccc1O` (stereo unspecified), the inhibition was -17.2% (inactive). For the compound `Cc1c(NC(=O)COC(=O)/C=C/c2cccc(F)c2)c(=O)n(-c2ccccc2)n1C`, the inhibition was -6.79% (inactive).

As to `Cc1cc2ncn(CCCCOc3ccccc3)c2cc1C`, the inhibition is -3.7% (inactive). In the case of `CNS(=O)(=O)c1ccc(N2CCCC2=O)c([N+](=O)[O-])c1` it was 0.16% (inactive); in that of `COc1ccc(C(=O)N2CCCCC2C(=O)Nc2ccc(-n3nc(C)cc3C)cc2)o1` (stereo unspecified), -17.3% (inactive). For `CCC(NC(=O)C1CCCC1)c1ccc(C)cc1` (stereo unspecified), the inhibition was -5.79% (inactive).

In the case of `Cc1ccc(C(c2sc3nc(C)nn3c2O)N2CCN(c3ccccc3)CC2)cc1` (stereo unspecified), the inhibition is -21.5% (inactive). In the case of `O=S(=O)(Nc1n[nH]c(C(F)(F)F)n1)c1ccccc1` it was 6.01% (inactive); in that of `CN(C)CC(C)(C)CNC(=O)c1cc(Br)cc(Br)c1O`, -17% (inactive). With `COc1c(F)c(F)c(C(=O)O)c(Nc2ccccc2C)c1F`, the inhibition was 3.91% (inactive).

On to `Cc1ccsc1C1C(C#N)=C(N)OC2=C1C(=O)CC(C)C2` (stereo unspecified), for which the inhibition is -1.41% (inactive). With `Cc1cccc(-n2c(Cc3cc(=O)[nH]c(=O)[nH]3)nnc2SC(C)C)c1`, the inhibition is 1.68% (inactive). Next, `CCOC(=O)CN(C)S(=O)(=O)c1ccc(-c2cc(C(=O)OC)sc2C(F)(F)F)cc1`: 9.38% (inactive); `COc1cccc(OCc2cc(/C=N/NC(=O)c3nc(Cl)c(Cl)c(N)c3Cl)ccc2OC)c1`: -12.8% (inactive); `CCC(O)C1CCN(Cc2cn(-c3ccc(OC)cc3)nc2-c2cccc(F)c2)CC1` (stereo unspecified): 14% (inactive). Take `C=CCOc1ccccc1/C=N/NC(=O)Cc1ccccc1`: the inhibition is -4.16% (inactive).

Take `Cc1ccsc1C(=O)OCC(=O)NCCc1ccccc1`: the inhibition is -54.7% (inactive). In the case of `Clc1ccc(-c2nnc(-c3ccccc3)nc2N2CCSCC2)cc1` it was 5.59% (inactive); in that of `CN(C(=O)Nc1ccc(Cl)cc1)n1cnc2ccccc2c1=O`, -6.25% (inactive). Next, `Cc1noc(C)c1C(=O)N1CCC1(C)C(=O)NS(=O)(=O)c1ccc(C#N)cc1` (stereo unspecified): -19.1% (inactive). Next, `CC(Sc1nnc(Cc2ccc([N+](=O)[O-])cc2)o1)C(N)=O` (stereo unspecified): -2.53% (inactive); `CCc1nnc(NC(=O)CCN(c2ccc(C)cc2)S(=O)(=O)c2ccccc2)s1`: 3.02% (inactive).

As to `Cn1cnc(C(F)(F)F)c1-c1ccc([N+](=O)[O-])cc1`, the inhibition is 9.14% (inactive). For `C=CC[C@@H](CC(=O)NCCO)C(=O)N[C@H](C)COC(=O)[C@@H](CC=C)CC(=O)OC(C)(C)C`, the inhibition was 0.5% (inactive). In the case of `CCCCn1c(N)c(N(CCC(C)C)C(=O)CC2OC(=O)c3ccccc32)c(=O)[nH]c1=O` (stereo unspecified) it was 12.2% (inactive); in that of `COc1cccc2cc(C(=O)NCc3ccc(C)cc3)c(=N)oc12`, 14.3% (inactive).

As for `Cc1cccc(Cn2cnc3c(N)c(C)c(C)cc32)c1`, the inhibition was 8.42% (inactive). Next, `N=c1c2c(-c3ccccc3)c(-c3ccccc3)n(Cc3ccccc3)c2ncn1CCCO`: 62.7% (active); `CC(NC(=O)CCCC1CCCCC1)c1ccc(S(N)(=O)=O)cc1` (stereo unspecified): 4.7% (inactive). For `CC(C)OC(=O)c1cc(NC(=O)C2C3CCC(O3)C2C(=O)O)cc(C(=O)OC(C)C)c1` (stereo unspecified), the inhibition is 6.46% (inactive).
